Assay [1] has as its target T1, Serine/threonine-protein kinase TBK1 (Homo sapiens) (UniProt Q9UHD2).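 Also: values are mean inhibition of TBK1, screened as part of the GSK published kinase inhibitor set.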
T1 sequence (whole entry): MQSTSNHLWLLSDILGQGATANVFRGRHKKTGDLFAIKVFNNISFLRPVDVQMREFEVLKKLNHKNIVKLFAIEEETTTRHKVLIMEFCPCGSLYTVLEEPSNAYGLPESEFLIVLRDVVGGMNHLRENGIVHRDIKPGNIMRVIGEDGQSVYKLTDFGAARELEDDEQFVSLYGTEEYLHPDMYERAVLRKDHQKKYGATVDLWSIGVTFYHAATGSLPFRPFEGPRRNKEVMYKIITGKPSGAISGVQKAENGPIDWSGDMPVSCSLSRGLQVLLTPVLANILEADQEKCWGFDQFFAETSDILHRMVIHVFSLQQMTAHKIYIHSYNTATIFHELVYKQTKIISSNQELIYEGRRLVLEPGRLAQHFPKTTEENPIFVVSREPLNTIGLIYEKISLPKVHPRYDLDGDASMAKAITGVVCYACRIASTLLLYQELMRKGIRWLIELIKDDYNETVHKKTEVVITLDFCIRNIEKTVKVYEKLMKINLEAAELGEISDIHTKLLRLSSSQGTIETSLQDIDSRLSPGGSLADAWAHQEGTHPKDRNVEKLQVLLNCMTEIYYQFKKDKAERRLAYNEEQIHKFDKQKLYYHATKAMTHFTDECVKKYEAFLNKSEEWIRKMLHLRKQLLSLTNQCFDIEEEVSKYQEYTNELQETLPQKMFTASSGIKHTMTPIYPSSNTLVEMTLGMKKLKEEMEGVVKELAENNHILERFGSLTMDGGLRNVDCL
To be noted: at 1 µM.

Assay [2] concerns the target T2, Testis-specific serine/threonine-protein kinase 1 (Homo sapiens) (UniProt Q9BXA7).
T2 sequence (whole entry): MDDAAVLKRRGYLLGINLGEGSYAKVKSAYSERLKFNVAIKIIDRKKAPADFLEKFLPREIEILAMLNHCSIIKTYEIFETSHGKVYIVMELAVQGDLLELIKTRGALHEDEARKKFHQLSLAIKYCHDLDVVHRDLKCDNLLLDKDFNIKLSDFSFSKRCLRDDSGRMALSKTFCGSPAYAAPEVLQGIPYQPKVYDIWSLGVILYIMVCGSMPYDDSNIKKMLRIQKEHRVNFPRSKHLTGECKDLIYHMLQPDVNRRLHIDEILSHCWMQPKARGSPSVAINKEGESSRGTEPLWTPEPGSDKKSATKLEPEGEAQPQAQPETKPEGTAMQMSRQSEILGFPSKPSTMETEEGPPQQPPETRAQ
To be noted: at 0.1 µM.

Assay [3] concerns the target T2, Testis-specific serine/threonine-protein kinase 1 (Homo sapiens). To be noted: at 1 µM.
In assay [4] the target is T3, Testis-specific serine/threonine-protein kinase 2 (Homo sapiens) (UniProt Q96PF2).
T3 sequence (whole entry): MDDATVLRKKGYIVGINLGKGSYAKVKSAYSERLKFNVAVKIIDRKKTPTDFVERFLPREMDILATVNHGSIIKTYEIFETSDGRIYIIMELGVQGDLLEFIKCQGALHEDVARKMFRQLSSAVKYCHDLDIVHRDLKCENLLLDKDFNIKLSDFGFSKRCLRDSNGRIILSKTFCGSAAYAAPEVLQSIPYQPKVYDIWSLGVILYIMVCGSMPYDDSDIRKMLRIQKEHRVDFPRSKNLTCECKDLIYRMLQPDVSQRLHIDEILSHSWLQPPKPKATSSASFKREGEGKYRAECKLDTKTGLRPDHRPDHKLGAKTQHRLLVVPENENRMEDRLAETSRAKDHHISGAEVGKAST
The following applies: at 0.1 µM.

The target of assay [5] is T3, Testis-specific serine/threonine-protein kinase 2 (Homo sapiens). The following applies: at 1 µM.
The target of assay [6] is Casein kinase I isoform alpha (Homo sapiens) (UniProt P48729). The following applies: at 0.1 µM.
For assay [7] the target is unchanged. To be noted: at 1 µM.
Assay [8] addresses Casein kinase I isoform gamma-1 (Homo sapiens) (UniProt Q9HCP0). To be noted: at 0.1 µM.
For assay [9] the target is unchanged. To be noted: at 1 µM.
For assay [10], the target named is Casein kinase I isoform gamma-2 (Homo sapiens) (UniProt P78368). The following applies: at 0.1 µM.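 Also: values are mean inhibition figures reported as part of the GSK PKIS dataset.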

Where “and” joins values, the source holds several entries; their conditions need not be identical. Equal values may be shown once.

Sequence of Casein kinase I isoform gamma-2 (Homo sapiens) (P78368 whole entry, looked up, canonical isoform): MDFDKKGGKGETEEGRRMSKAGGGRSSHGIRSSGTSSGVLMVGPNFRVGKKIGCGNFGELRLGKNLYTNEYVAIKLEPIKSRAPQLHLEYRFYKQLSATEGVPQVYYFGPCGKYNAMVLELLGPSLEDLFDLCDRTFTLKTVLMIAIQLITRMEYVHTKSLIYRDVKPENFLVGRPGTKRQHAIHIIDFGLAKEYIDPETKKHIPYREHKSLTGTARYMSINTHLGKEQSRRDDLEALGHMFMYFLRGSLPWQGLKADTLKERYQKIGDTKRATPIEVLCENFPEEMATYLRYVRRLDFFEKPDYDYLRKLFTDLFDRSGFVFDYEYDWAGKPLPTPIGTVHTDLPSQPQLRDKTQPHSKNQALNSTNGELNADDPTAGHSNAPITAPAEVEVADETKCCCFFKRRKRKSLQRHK
Sequence of Casein kinase I isoform alpha (Homo sapiens) (P48729 2-337 limits assumed): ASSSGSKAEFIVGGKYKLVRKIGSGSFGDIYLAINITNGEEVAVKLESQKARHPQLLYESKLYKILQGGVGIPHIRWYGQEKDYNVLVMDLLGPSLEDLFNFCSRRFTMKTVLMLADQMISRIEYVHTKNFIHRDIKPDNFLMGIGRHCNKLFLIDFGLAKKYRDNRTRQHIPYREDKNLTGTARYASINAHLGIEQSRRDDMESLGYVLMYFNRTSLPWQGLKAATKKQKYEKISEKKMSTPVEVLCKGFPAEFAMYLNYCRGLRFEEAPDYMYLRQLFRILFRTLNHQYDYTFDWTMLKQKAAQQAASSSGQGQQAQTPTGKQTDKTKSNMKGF
Sequence of Casein kinase I isoform gamma-1 (Homo sapiens) (Q9HCP0 whole entry, looked up, canonical isoform): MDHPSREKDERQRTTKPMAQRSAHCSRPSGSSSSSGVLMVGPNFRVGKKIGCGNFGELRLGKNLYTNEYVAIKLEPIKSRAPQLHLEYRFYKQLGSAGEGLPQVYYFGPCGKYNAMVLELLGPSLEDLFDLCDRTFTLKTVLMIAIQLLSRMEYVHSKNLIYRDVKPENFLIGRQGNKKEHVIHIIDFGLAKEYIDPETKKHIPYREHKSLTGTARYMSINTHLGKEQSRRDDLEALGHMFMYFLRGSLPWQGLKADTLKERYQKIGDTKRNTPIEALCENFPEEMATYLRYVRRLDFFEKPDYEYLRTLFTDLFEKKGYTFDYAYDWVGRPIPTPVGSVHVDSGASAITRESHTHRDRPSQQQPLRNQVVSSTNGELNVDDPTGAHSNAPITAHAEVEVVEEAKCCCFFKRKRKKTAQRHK

The inhibition is the drop in the measured response relative to a control, in per cent. Consider `O=C1Nc2ccccc2/C1=C1\CCc2cc(O)ccc21`, for which the inhibition in assay [1] turned out to be 13%; in assay [2], 3.88%; in assay [3], 6.96%; in assay [4] it was 1.83%; in assay [5], 2.14%; in assay [6], 4.95%. The inhibition in assay [7] turned out to be 9.64%; in assay [8], 5%; in [9], 6.41%; in [10] it was 3.27%.
For the compound `FC(F)(F)CNc1nccc(-c2cnn3ncccc23)n1`, the inhibition is 0.21% in [1]; 3.33% in assay [2]; 2.64% in [3]; -0.54% in assay [4]; -0.28% in assay [5]; 3.2% in [6]. In addition, the inhibition in [7] turned out to be 23.5%; in [8] it was 2.54%; in [9], 6.11%; in assay [10] it was 3.35%.
In the case of `O=C(O[C@H]1CN[C@H](C#Cc2cc3ncnc(Nc4ccc5c(cnn5Cc5ccccc5)c4)c3s2)C1)N1CCOCC1`, the inhibition in assay [1] is 1.41%; in assay [2] it was 0.75%; in assay [3] it was -0.13%; in assay [4], -0.69%; in [5], -1.3%; in assay [6] it was -2.11%. The inhibition was 0.76% in [7], -0.81% in [8], 0.82% in [9] and -0.61% in [10].
As to `CS(=O)(=O)CCNCc1ccc(-c2ccc3ncnc(Nc4ccc(OCc5ccccc5)cc4)c3c2)o1`, the inhibition in assay [1] turned out to be 3.03%; in [2] it was 3.31%; in assay [3], 4.28%; in assay [4], 5.73%; in assay [5] it was 2.17%; in assay [6], 4.49%. In addition, the inhibition came out at 1.55% in [7], 2.67% in assay [8], 3.35% in assay [9] and 2.72% in assay [10].
Turning to `O=C(O[C@H]1CN[C@H](C#Cc2cc3ncnc(Nc4ccc5c(ccn5Cc5cc(F)ccc5F)c4)c3s2)C1)N1CCOCC1`, the inhibition came out at 2.11% in [1]; 3.63% in assay [2]; 4.15% in assay [3]; 2.52% in [4]; 1.57% in assay [5]; 2.93% in assay [6]. Further, the inhibition in [7] worked out at 5.4%; in assay [8], 4.17%; in assay [9] it was 5.41%; in assay [10], 3.09%.
`CC1=C(C(=O)Nc2ccc3[nH]ncc3c2)C(c2ccc(F)cc2)N=C(c2ccc(C(F)(F)F)nc2)N1` (stereo not given): the inhibition in [1] is 2.03%; in assay [2], 1.72%; in [3], -0.03%; in [4], 0.88%; in assay [5] it was -1.54%; in [6], 0.89%. The inhibition turned out to be 2.81% in assay [7], 3.19% in assay [8], 2.72% in assay [9] and 0.59% in assay [10].
As to `CN1CCN(Cc2ccc(-c3cc4ncnc(Nc5ccc(OCc6cccc(F)c6)c(Cl)c5)c4s3)o2)CC1`, the inhibition in assay [1] was 2.76% and 4.14%; in assay [2] it was 2.79% and 6.19%; in [3], 3.62% and 7.65%; in assay [4], 0.34% and 4.58%; in assay [5], 0.35% and 5.87%; in assay [6], 3.03% and 3.11%. Besides, the inhibition in assay [7] was 4.88% and 3.62%; in assay [8], 2.79% and 5.01%; in assay [9] it was 4.51% and 5.57%; in [10] it was 2.31% and 3.69%.
As to `CCCNc1cccc(-n2ncc3c(N/N=C/c4ccncc4)ncnc32)c1`, the inhibition amounted to 20.2% in assay [1]; 1.42% in assay [2]; 6.17% in assay [3]; 0.21% in assay [4]; 3.17% in assay [5]; 0.14% in [6]. Besides, the inhibition in assay [7] was determined as 1.89%; in [8], 0.84%; in [9], 1.57%; in assay [10], 1.79%.
Regarding `CNC(=O)c1sc(-n2cnc3cc(OC)c(OC)cc32)cc1OCc1ccccc1C(F)(F)F`, the inhibition came out at 4.39% in assay [1]; 1.24% in assay [2]; 1.63% in [3]; 1.51% in assay [4]; 1.01% in assay [5]; 0.44% in assay [6]. Further, the inhibition in [7] stood at 2.65%; in [8] it was 3.33%; in assay [9], 3.86%; in assay [10], 3.4%.
As to `Cn1c(-c2nonc2N)nc2cnccc21`, the inhibition was found to be 7.42% in [1]; 3.15% in [2]; 3.81% in assay [3]; 2.01% in assay [4]; 0.12% in [5]; 3.34% in assay [6]. Besides, the inhibition came out at 6.21% in [7], 2.61% in assay [8], 2.68% in assay [9] and 2.2% in [10].
As for `N#Cc1ccc2c(-c3ccnc(NC4CC4)n3)c(-c3ccc(F)cc3)nn2c1`, the inhibition in assay [1] is 0.07%; in assay [2] it was 1.44%; in assay [3], -1.14%; in [4], 1.07%; in [5], -0.63%; in assay [6], 3.72%. Besides, the inhibition in assay [7] was 30.1%; in assay [8], 1.85%; in [9], 4.03%; in assay [10] it was 2%.
Regarding `CCS(=O)(=O)c1ccc(OC)c(Nc2ncc(-c3cccc(C(C)=O)c3)o2)c1`, the inhibition in [1] is 5.54%; in assay [2], 2.02%; in [3], 5.38%; in assay [4], 3.72%; in assay [5], 1.57%; in [6], 0.47%. Moreover, the inhibition was 2.36% in [7], 2.26% in assay [8], 2.79% in [9] and 2.75% in assay [10].
With `COc1cc(Nc2ncc(-c3ccccc3)o2)cc(OC)c1`, the inhibition in [1] came out at 4.2%; in [2] it was 4.25%; in assay [3], 4.53%; in [4], 2.32%; in [5], 2.49%; in assay [6] it was 4.52%. The inhibition in assay [7] was determined as 3.47%; in [8] it was 4.39%; in [9] it was 4.78%; in assay [10], 4.11%.
Take `c1ccc(-c2n[nH]cc2-c2ccnc(-c3ccc(OCCn4ccnc4)cc3)c2)nc1`: the inhibition in assay [1] came out at 0.29%; in assay [2], 1.73%; in assay [3], 2.8%; in assay [4], 2.08%; in assay [5], 1.93%; in assay [6], 3.33%. Moreover, the inhibition in assay [7] worked out at 18.1%; in assay [8], 0.69%; in [9], 3.14%; in assay [10], 0.83%.
Consider `COC(=O)Nc1nc2ccc(Oc3ccc(NC(=O)Nc4cc(C(F)(F)F)ccc4F)cc3)cc2s1`, for which the inhibition in assay [1] was -0.01%; in [2], 0.44%; in assay [3], 1.02%; in assay [4] it was -1.47%; in assay [5] it was 0.19%; in assay [6], -1.12%. Besides, the inhibition in assay [7] was 3.01%; in [8], -0.2%; in assay [9] it was -0.02%; in assay [10], -0.36%.
As for `COc1cc(N2CCN(C(C)C)CC2)ccc1Nc1nc(Nc2cccc3ncccc23)c2cc[nH]c2n1`, the inhibition is 0.59% in [1]; 5.22% in assay [2]; 31.2% in assay [3]; 0.31% in [4]; 11.3% in assay [5]; -0.03% in assay [6]. Also, the inhibition in assay [7] is 2.43%; in assay [8], -1.03%; in assay [9] it was -0.55%; in [10] it was -1.25%.

For the origin of these results see ChEMBL document CHEMBL1961873, “Compounds: GSK PKIS; Assays: Nanosyn kinase panel” (2012).
